Growth data for 14 compounds are collected here from PubChem BioAssay (NCI).

Among the test systems are T-47D breast; BT-549 breast; MDA-MB-435 melanoma; SW-620 colon; MCF7 breast; HCT-116 colon; HCC-2998 colon; KM12 colon; MDA-MB-468 breast.
What all share (assay): NCI-60 one-dose screen, 48 h (100 = growth as untreated, 0 = no growth, -100 = all killed)
Holding throughout (details): 10 µM

About 83,000 compounds went through this panel and 20% of them were active in at least one assay; those are over-represented in the sample as a whole.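 Activity criterion: percent growth below 10, measured after cells in 96-well plates were exposed to a single compound concentration for 48 hours.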 Values without a mark were called inactive. Calls of active or inactive are those of the source.

`O=c1cc(-c2ccccc2)oc2cc(OCCCNCc3ccccc3)cc(O)c12`: the growth is -64.7% (active) in the experiment on T-47D breast; 46.8% in the experiment on BT-549 breast; -44.2% (active) with MDA-MB-435 melanoma; -13.8% (active) with SW-620 colon; -30% (active) in the experiment on MCF7 breast; -68.7% (active) in the experiment on HCT-116 colon. For the same compound, the growth with HCC-2998 colon is -95.8% (active); in the experiment with KM12 colon it was -38.3% (active); in the experiment with MDA-MB-468 breast, -59.5% (active).

Regarding `O=C1Nc2ccc(F)cc2/C1=C/c1cccc(OCc2ccccc2)c1`, the growth in the experiment with T-47D breast is 13.8%; in the experiment on BT-549 breast, 23%; in the experiment with MDA-MB-435 melanoma, 5.74% (active); in the experiment on SW-620 colon, 8.79% (active); in the experiment with MCF7 breast, 3.46% (active); with HCT-116 colon, 10.1%. Further, the results for the growth with HCC-2998 colon, in the experiment on KM12 colon and with MDA-MB-468 breast were 45.8%, 19% and -22.3% (active), respectively.

Regarding `Cc1nn(-c2ccccc2)c2ncn(CC(=O)N/N=C/c3c[nH]c4ccccc34)c(=O)c12`, the growth with T-47D breast was 83.2%; in the experiment on BT-549 breast, 99.4%; with MDA-MB-435 melanoma it was 94.9%; in the experiment with SW-620 colon, 95.4%; in the experiment on MCF7 breast, 68.7%; in the experiment on HCT-116 colon it was 82.5%. The growth with HCC-2998 colon was 114%; in the experiment on KM12 colon it was 92.4%; in the experiment on MDA-MB-468 breast it was 102%.

Turning to `N#Cc1ccc(-c2nn(-c3ccc(C(=O)O)cc3)cc2CNc2cc(Cl)cc(C(F)(F)F)c2)cc1`, the growth in the experiment on T-47D breast is 8.34% (active); with BT-549 breast, -22.5% (active); with MDA-MB-435 melanoma, 9.7% (active); in the experiment with SW-620 colon, 21.2%; with MCF7 breast it was 5.75% (active); in the experiment on HCT-116 colon it was -2.71% (active). The growth with HCC-2998 colon was -27.7% (active); in the experiment on KM12 colon, 4.92% (active); in the experiment with MDA-MB-468 breast it was -13.7% (active).

Turning to `COc1cccc(-c2ccc(/C=N/NC(=O)c3[nH]c4ccc(Br)cc4c3-c3ccccc3)o2)c1`, the growth with T-47D breast was 54.7%; in the experiment on BT-549 breast it was 25.8%; in the experiment with MDA-MB-435 melanoma, -30.7% (active); with SW-620 colon, 24.6%; in the experiment with MCF7 breast, 4.65% (active); with HCT-116 colon it was -7.28% (active). In addition, the growth was 11.8% with HCC-2998 colon, 10.8% in the experiment on KM12 colon and -2.92% (active) in the experiment on MDA-MB-468 breast.

Take `O=C(NC(=S)N1CCN(c2ncnc3c2cnn3-c2ccccc2)CC1)c1ccc(Cl)cc1`: the growth was 57.2% with T-47D breast; 63.5% in the experiment with BT-549 breast; 89.2% in the experiment with MDA-MB-435 melanoma; 68.9% in the experiment on SW-620 colon; 38.9% with MCF7 breast; 41.9% with HCT-116 colon. Further, the growth in the experiment on HCC-2998 colon was 82.6%; with KM12 colon, 87.3%; with MDA-MB-468 breast, 64.6%.

For the compound `O=C(O)CCCCCCCCCCN1C(=O)/C(=C/c2cnc(-c3ccc(Cl)cc3)s2)SC1=S`, the growth in the experiment with T-47D breast was 47.2%; with BT-549 breast, -17.1% (active); with MDA-MB-435 melanoma, 49%; in the experiment on SW-620 colon, 27.6%; in the experiment on MCF7 breast, 27.1%; in the experiment on HCT-116 colon it was 4.89% (active). The growth in the experiment with HCC-2998 colon is 82.4%; in the experiment with KM12 colon, 14%; with MDA-MB-468 breast, 52.3%.

Consider `O=C(c1ccc(Cl)cc1)C1[C@H](c2ccccc2Br)[C@@H](c2ccccc2)NC12C(=O)Nc1ccc(Br)cc12` (stereo partly specified), for which the growth in the experiment with T-47D breast was 21.3%; in the experiment on BT-549 breast it was 54.8%; with MDA-MB-435 melanoma it was -39.7% (active); in the experiment on SW-620 colon, 7.29% (active); in the experiment on MCF7 breast, -2.68% (active); with HCT-116 colon, 3.99% (active). Moreover, the growth in the experiment with HCC-2998 colon is -13.2% (active); in the experiment with KM12 colon it was 11.8%; in the experiment with MDA-MB-468 breast, -39.8% (active).

For `Cc1cc(=O)oc2cc(OCCCCOc3ccc(/C=C/C(=O)Nc4ccc(F)c(Cl)c4)cc3)ccc12`, the growth was 67.1% in the experiment on T-47D breast; 93.2% with BT-549 breast; 92.7% in the experiment on MDA-MB-435 melanoma; 96.9% with SW-620 colon; 77.8% with MCF7 breast; 87.6% in the experiment with HCT-116 colon. Also, the values for the growth with HCC-2998 colon, with KM12 colon and in the experiment on MDA-MB-468 breast were 123%, 91.3% and 120%, respectively.

`CN1CCN(Cc2ccc(C(=O)Nc3cccc(Nc4ccc5c(O)cccc5n4)c3)cc2C(F)(F)F)CC1`: the growth was -36.8% (active) in the experiment with T-47D breast; -58.4% (active) in the experiment with BT-549 breast; -91.6% (active) in the experiment with MDA-MB-435 melanoma; -84% (active) in the experiment with SW-620 colon; -67.1% (active) with MCF7 breast; -43.9% (active) with HCT-116 colon. For the same compound, the values for the growth with HCC-2998 colon, in the experiment with KM12 colon and in the experiment with MDA-MB-468 breast were -93.2% (active), -76.7% (active) and -92.7% (active), respectively.

In the case of `O=C(Nc1ccc(I)cc1)Nc1nc2ccc([N+](=O)[O-])cc2s1`, the growth in the experiment on T-47D breast is -85.9% (active); in the experiment on BT-549 breast, -99.6% (active); with MDA-MB-435 melanoma, -96.1% (active); in the experiment on SW-620 colon, -80.4% (active); with MCF7 breast, -93.6% (active); in the experiment with HCT-116 colon, -100% (active). Also, the growth in the experiment with HCC-2998 colon was -95.6% (active); with KM12 colon, -93.3% (active); in the experiment on MDA-MB-468 breast it was -97.2% (active).

Turning to `Cc1ccc(-c2ccc(SCC(=O)Nc3ccc(S(N)(=O)=O)cc3Br)nn2)cc1`, the growth was 35.2% in the experiment on T-47D breast; 14.2% in the experiment on BT-549 breast; 61.9% in the experiment with MDA-MB-435 melanoma; 60% in the experiment with SW-620 colon; 32.4% in the experiment with MCF7 breast; -7.84% (active) in the experiment with HCT-116 colon. Further, the growth in the experiment with HCC-2998 colon is 39.4%; in the experiment with KM12 colon it was 38.3%; with MDA-MB-468 breast, -21.3% (active).

Consider `COc1ccc2[nH]c(=O)c(CSc3cccc(N)c3)cc2c1`, for which the growth in the experiment on T-47D breast is 37.5%; with BT-549 breast, 75.1%; in the experiment on MDA-MB-435 melanoma, 31.6%; in the experiment with SW-620 colon, 25%; in the experiment on MCF7 breast, 31%; in the experiment on HCT-116 colon it was 52.5%. Also, the results for the growth in the experiment on HCC-2998 colon, in the experiment with KM12 colon and in the experiment with MDA-MB-468 breast were 44.6%, 4.43% (active) and 34.7%, respectively.

In the case of `O=c1[nH]c2ccc(Cl)cc2cc1CSc1ccc(Nc2nccc(-c3ccc(Cl)cc3)n2)cc1`, the growth in the experiment on T-47D breast was 78.9%; with BT-549 breast, 81.7%; in the experiment on MDA-MB-435 melanoma it was 47%; in the experiment with SW-620 colon, 3.61% (active); in the experiment on MCF7 breast it was 5.48% (active); with HCT-116 colon it was 32.9%. Further, the growth in the experiment with HCC-2998 colon was 67%; in the experiment with KM12 colon, 31.4%; in the experiment with MDA-MB-468 breast, -20.1% (active).
